In paper PMC5540273 (PLoS ONE, 2017):

tested on: MAP4K2; settings: concentration: 1 μM, replicates: in singlicate; n = 1
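Note: KINOMEscan kinase panel screen.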

SMILES | %Inh [%]
CCc1nc(-c2cccc(C)c2)c(-c2ccnc(NCc3ccccc3)c2)s1 | 3
O=c1cc(N2CCOCC2)nc2n(Cc3cccc4ccccc34)ccn12 [GSK2333389] | 0
CN1c2ccc(NCc3ccc(F)cc3)cc2-c2c(cnn2C)S1(=O)=O | 0
Cc1ccc(NC(=O)c2ccnc(N3CCN(C)CC3)c2)cc1-c1ccc(C(=O)NCC2CC2)cc1 [GW775604] | 0
Cc1ccc(C(=O)NCC(N)=O)cc1-n1c(C)cc(OCc2ccc(F)cc2F)c(Br)c1=O | 0
COCCNC(=O)c1ccc(-c2cc(C(=O)NC3CC3)cc(F)c2C)cc1 [GW868318] | 20
COc1ccc(Nc2ncc(C#N)c(Nc3ccccc3C(N)=O)n2)cc1N1CCN(C)CC1.Cl [GSK1558669] | 98.8
COc1ccc(S(=O)(=O)NC2CCN(c3cc(C)nc(Nc4cccc(C#N)c4)n3)CC2)cc1.O=C(O)C(F)(F)F [GSK1653539] | 0
COc1ccc(Nc2nccc(N3CCC(NC(=O)Nc4cc(C)ccc4C)C3)n2)cc1 (stereo not shown) [GSK1379741] | 0
CC(C)(C)n1cnc2c(N)ncnc21 [SKF-97359] | 0
COc1cc2ncn(-c3cc(OCc4sccc4Cl)c(C(N)=O)s3)c2cc1OC [GSK448459] | 20
COC(=O)Nc1nc2cc(Oc3ccc(NC(=O)Nc4cc(F)ccc4F)cc3)ccc2[nH]1.Cl [GW701424] | 0
Cc1c2ccc(N(C)c3ccnc(Nc4cccc(S(N)(=O)=O)c4)n3)cc2nn1Cc1ccccc1.Cl.Cl [GW787226] | 0
O=C(NCCNc1ccnc(Nc2ccc(F)cc2)n1)c1cc2ccccc2s1 [GSK1379874] | 0
CCn1cnc2c(N)ncnc21 [GW345098] | 19
O=C1Cc2cc(Nc3nc(NCc4cccc(S(=O)(=O)C(F)(F)F)c4)ncc3C(F)(F)F)ccc2N1 | 0
Cl.Oc1cccc(Nc2ccnc3cc(-c4ccncc4)ccc23)c1 [GW494601] | 88

SMILES | %Inh [%]
Cn1cc(-c2ccc3c(c2)CCN3C(=O)Cc2ccccc2Cl)c2c(N)ncnc21 [GSK2608885] | 10
NS(=O)(=O)CCc1cccc(Nc2nccc(-c3c(-c4cccc(NC(=O)c5c(F)cccc5F)c4)nn4ccccc34)n2)c1 [GSK336735] | 0
O=c1cc(N2CCOCC2)nc2n(Cc3cccc(Cl)c3Cl)c(C3CC3)nn12 [GSK2358994] | 11
COc1ccc(COc2cc(-n3cnc4ccccc43)sc2C(N)=O)cc1 [GSK1024304] | 0
c1ccc(-c2n[nH]cc2-c2ccnc3ccccc23)nc1 [GW271431] | 0
CN(C1=C(c2ccccc2)C(=O)NC1=O)c1ccccc1 [SB-334860] | 0
COc1ccc(CNC(=O)NC2CCN(c3ccnc(Nc4ccc(OC)cc4)n3)C2)cc1 (stereo not shown) [GSK1379727] | 0
COc1cc2c(cc1OC[C@@H](O)CO)ncc1c3ccc(C#N)cc3[nH]c21 | 17
c1ccc(-c2cc(-c3c[nH]nc3-c3ccccn3)ccn2)cc1 [GW576604] | 0
Cc1cccc(-c2nc(-c3ccc(S(C)(=O)=O)cc3)sc2-c2ccncc2)c1 | 0
Cc1cccc(Cn2ccn3c(=O)cc(N4CCOCC4)nc23)c1 [GSK2297542] | 0
Fc1ccc(-c2nn3c(OCC(F)(F)F)cccc3c2-c2ccncc2)cc1 [GW514784] | 0
N#Cc1c(N2CCOCC2)sc(-c2ccn[nH]2)c1-c1ccc(Cl)cc1 | 0
COc1cc2c(cc1OCCN1CCN(C)CC1)ncc1c3ccc(C#N)cc3[nH]c21 | 54
CC(=O)Nc1ccc(COc2ccc(Nc3ccnc4cc(-c5ccccn5)ccc34)cc2)cc1.Cl [GW440148] | 0
[2H]C([2H])(c1cccc(C(F)(F)F)c1C)n1ccn2c(=O)nc(N3CCOCC3)cc12 [GSK2336394] | 0
COc1ccc(Nc2nccc(N3CCC(NC(=O)Nc4cccc(C(C)=O)c4)C3)n2)cc1 (stereo not shown) [GSK1379731] | 0
